# Screens: PubChem, several laboratories
# An excerpt weighted towards active compounds, which were near 3.6% of everything screened.
# HCT116 bCat-KO: beta-catenin-lacking colon tumor cell growth suppression; HCT116 beta-catenin knockout viability, CellTiter-Glo, 60 h; stronger effect = lower value; viability, % at 10 µM; hit rate 1.5% among 140,000;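 active = viability at or under a set limit, the compound median less 4 SD, cut at about 6% in these data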
# hDAT+cocaine: modulates human dopamine transporter uptake under cocaine | Q01959 | LLC-PK1 hDAT cells, [14C]-dopamine uptake with cocaine IC80; actives deviate in either direction | B-score at 10 µM | hit rate 1.3% among 110,000 | AID 449768;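 active = Z score or B-score, a plate-position-corrected score, falls beyond the plate's 99.7% confidence bounds, in either direction; inactive = both scores lie inside the 99.7% bounds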
# Target sequence (Q01959 whole entry, looked up): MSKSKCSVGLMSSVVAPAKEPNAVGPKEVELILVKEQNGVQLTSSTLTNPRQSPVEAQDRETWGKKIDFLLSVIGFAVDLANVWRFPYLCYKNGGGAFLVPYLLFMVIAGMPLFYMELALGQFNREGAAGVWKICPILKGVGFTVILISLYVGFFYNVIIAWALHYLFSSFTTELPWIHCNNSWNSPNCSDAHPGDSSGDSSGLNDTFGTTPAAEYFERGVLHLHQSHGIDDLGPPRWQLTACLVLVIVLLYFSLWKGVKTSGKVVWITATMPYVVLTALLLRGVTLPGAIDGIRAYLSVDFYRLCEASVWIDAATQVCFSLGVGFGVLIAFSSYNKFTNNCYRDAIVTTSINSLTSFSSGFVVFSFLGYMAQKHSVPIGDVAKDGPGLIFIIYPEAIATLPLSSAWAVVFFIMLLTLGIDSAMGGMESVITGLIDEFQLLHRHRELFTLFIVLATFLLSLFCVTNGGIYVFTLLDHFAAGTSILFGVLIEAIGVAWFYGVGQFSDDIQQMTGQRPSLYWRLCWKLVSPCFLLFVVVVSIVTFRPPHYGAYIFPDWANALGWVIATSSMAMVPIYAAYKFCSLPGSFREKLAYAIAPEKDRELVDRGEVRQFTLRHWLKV
# WT yeast gro inh: growth inhibition of WT yeast, mitochondrial fusion screen; mitochondrial fusion phenotypic screen, WT strain; inhibition, % at 10 µM; hit rate 2.1% among 190,000; AID 1362; in the data active = inhibition above about 58%; tested in S. cerevisiae
# HCT116 PTEN-null: suppresses growth of cells with PTEN deletion; HCT116 PTEN-null viability, CellTiter-Glo, 60 h; stronger effect = lower value; viability, % at 10 µM; hit rate 1.2% among 140,000; AID 827;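 active = viability at or below a set limit, 4 SD under the median of all tested compounds, cut at about 3.7% in these data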;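 note: PTEN knockout HCT116 line with beta catenin targeted HCT116 as companion control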
# Numbers stand for hits; 0 = inactive; - = no result shown.
SMILES,HCT116 bCat-KO,hDAT+cocaine,WT yeast gro inh,HCT116 PTEN-null
CCOC(=O)N1CCN(C(=O)CNS(=O)(=O)c2cccs2)CC1,0,0,0,0
O=C(Nc1cccn(Cc2ccc(F)cc2)c1=O)NC1CCCCC1,0,2.3,0,0
Cc1ccnc(SCC(=O)c2cc3ccccc3o2)n1,-,-,0,-
COc1ccc(C2CC(c3ccc(Br)cc3)=NN2C(=O)c2cccnc2)cc1 (centres undefined),0,-,64,0
O=C(N/N=C\c1ccc(F)cc1)c1csnn1,0,0,0,0
CC(=O)Nc1sc(NC(=O)c2ccc(C)cc2)nc1-c1cccs1,0,-2.7,0,0
CC(NC(=O)Nc1ccc([N+](=O)[O-])cc1)C(c1ccccc1)N1CCOCC1 (centres undefined),-,-,0,-
CCOc1ccc(-c2nc(CCl)cs2)cc1OC,-,-,0,-
C=C(C)COc1ccc(-c2[nH]ncc2-c2ccccc2)c(O)c1,0,0,71,0
Cc1c(C(=O)Nc2ccc(Cl)cc2)c2ccccn2c1C(=O)c1ccccc1,0,-9.53,0,0
O=c1[nH]cc(COCc2ccccc2)c(=O)[nH]1,2.6,0,0,0
CCc1nnc(NC(=O)C2(C)COC(c3ccccc3)OC2)s1 (centres undefined),-,-,0,-
COc1ccc(C(=O)C(CN2CCOCC2)c2ccccc2)cc1F (centres undefined),1.6,0,61.4,1.3
N/C(=N\OC(=O)c1ccc(Br)o1)c1ccccn1,-,-,0,-
COc1ccc(-c2c3c(nc4sc5c(Cl)nc(C)nc5c24)CCC3)cc1,1.2,0,0,1.5
Cc1cccc(NC(=S)NCC(c2cccnc2)N(C)C)c1C (centres undefined),0,-,0,0
Cc1ccc(O)c(-c2cc(-c3ccccc3[N+](=O)[O-])[nH]n2)c1,0,-,0,0
Cc1cc(C)c(C(=O)/C=C/c2ccc3c(c2)OCO3)c(=O)[nH]1,-,-,0,-
O=C1NCCc2c1[nH]c1ccccc21,0,0,0,0
O=C1c2ccccc2N2C(=O)c3ccccc3[C@H]2N1c1ccccc1,0,-2.66,0,0
COc1c(C)cccc1C(=O)Nc1ccc(N2CCN(S(C)(=O)=O)CC2)cc1,0,-7.9,0,0
Fc1ccc(-n2c(-c3ccc4ccccc4n3)n[nH]c2=S)cc1,-,-,0,-
CCOC(=O)c1ccc(N=c2sc(C(=O)OC)cc(=O)n2CCCN2CCOCC2)cc1,6.0,0,0,0
CN(C)C(CNC(=O)c1ccc2c(=O)n(-c3ccccc3F)c(=S)[nH]c2c1)Cc1ccccc1 (centres undefined),-,-,0,-
O=C(NCc1ccco1)c1cccnc1Cl,0,-,0,0
SMILES,HCT116 bCat-KO,hDAT+cocaine,WT yeast gro inh,HCT116 PTEN-null
O=C(Nc1ncc2c(n1)CC(c1ccco1)CC2=O)c1ccccc1 (centres undefined),0,0,70,0
CCOC(=O)c1c(C2COc3ccccc3O2)csc1NC(=O)c1ccccc1 (centres undefined),0.8,0,0,0.5
O=C(COc1ccc(-c2ccccc2)cc1)N1CCN(C(=O)c2cccs2)CC1,-,-,0,-
CCN(CC)C(=O)c1sc2nc(N3CCOCC3)c3c(c2c1N)CCCC3,0,2.96,0,0
Fc1ccc(-c2c[nH]c(=S)n2Cc2ccccc2)cc1,-,-,0,-
Cc1cc(C)nc(NC(=O)/C=C/c2cccs2)c1,0,0,0,0
Cc1cc2oc3c(c(=O)c2cc1C)C(c1cccc(Br)c1)N(Cc1ccco1)C3=O (centres undefined),1.8,0,0,1.4
CCCCNC(=S)Nc1ccc([N+](=O)[O-])cc1,0,-,0,0
COc1ccc(OCC(O)Cn2c(=N)n(Cc3ccccc3)c3ccccc32)cc1 (centres undefined),0.8,0,0,1.4
CC(/C=C/c1ccccc1)=N\NC(=S)NC(C)C,-,-,71,-
O=C(/C=C/c1c[nH]c2ccccc12)c1cccc2ccccc12,0,-,61.5,0
O=C(/C=C/Nc1nccs1)C(F)(F)Cl,-,-,0,-
COc1ccccc1NC(=S)N(Cc1ccccc1)Cc1cccs1,-,-,0,-
CN1/C(=C\C(=O)c2cccnc2)C(C)(C)c2ccccc21,0,-,0,0
CCN1C(=O)[C@@H]2[C@H](C1=O)[C@@H]1CC(C(=O)OC)=C[C@@H](C(=O)OC)C3C1=C(C(=O)C3(CC)CC)[C@@H]2C (some centres undefined),-,0,-,-
O=[N+]([O-])c1c(C(Cl)Cl)nn(-c2ccc(Cl)cc2)c1N1CCCCC1,0,-,75,0
CC(C)(C)c1ccc(-c2nnc(SCCC#N)n2C2CCCC2)cc1,0,0,66,0
Cc1ccccc1Nc1c(N)c(=O)oc2ccccc12,0,-7.69,0,0
C/C(=N\OC(=O)c1c(-c2ccccc2Cl)noc1C)c1nccs1,-,-,0,-
Cc1nc2cc(N3CCCCC3)c(NC(=O)c3ccncc3)cc2c(=O)n1Cc1ccc(Cl)cc1,1.2,-,0,1.1
Cc1ccc(N2C(=O)CC(Sc3nc4ccccc4o3)C2=O)cc1Cl (centres undefined),0,-7.2,0,0
CCCOc1ccc(-c2nc(C#N)c(N3CCC(C(N)=O)CC3)o2)cc1,0,0,94,0
COc1ccc(NC(=O)c2cc(-c3ccccc3Cl)no2)cc1,0,0,84.9,0
COc1cccc(/C=N/Nc2nc(Nc3ccccc3)nc(-n3nc(C)cc3C)n2)c1O,2.8,0,0,2.0
CC(=O)Nc1ccc(/C(C)=N/NC(=O)c2ccccc2Cl)cc1,0,-,0,0
SMILES,HCT116 bCat-KO,hDAT+cocaine,WT yeast gro inh,HCT116 PTEN-null
COc1ccc(/C=C(\C#N)C(=O)OCC(=O)Nc2ccc(C(C)(C)C)cc2)cc1,0,-,0,0
COc1ccc(Nc2nc(-c3cc4cccc(OC)c4oc3=O)cs2)cc1,0,-,0,0
COc1ccc(C2NC(=S)NC(O)(C(F)(F)F)C2C(=O)c2cccs2)cc1 (centres undefined),0,-,0,0
CCCCC(C(=O)OCC)C(N)Cc1ccc(F)cc1 (centres undefined),-,-,0,-
COc1ccc(Nc2nc(N3CCCC3)c3ccccc3n2)cc1,1.7,0,0,1.9
CCc1nnc(NC(=O)CSc2nccn2-c2cc(C)cc(C)c2)s1,0,0,0,0
NC(N)=Nc1nc2ccc(Cl)cc2c(=O)[nH]1,-,-,0,-
O=C(c1ccco1)N(Cc1ccc([N+](=O)[O-])cc1)c1ccc(Br)cc1,0,2.9,0,0
O=C(CCc1nc(-c2ccccc2)no1)NCCc1ccccc1,0,0,61.8,0
Cc1ccc(C(=O)Nc2cc(Cl)ccc2N2CCCCC2)s1,0,0,68,0
COc1ccc(-c2nc3ccccc3s2)cc1O,0,0,59,0
CCOC(=O)c1c(NC(=S)NC(=O)c2ccc(Cn3cc(Cl)cn3)o2)sc2c1CCC(C)C2 (centres undefined),1.9,0,0,1.5
CC(O)CNc1nc2ccccc2n1-c1ncnc2sc3c(c12)CCC3 (centres undefined),0,2.83,0,0
OCCn1c(C(F)(F)F)nc2ccccc21,1.0,0,0,0.4
COc1cccc(CC(=O)Nc2ccc3nc(C)sc3c2)c1,0,-,64,0
COc1ccc2c(c1)CC/C(=C\Nc1ccc3c(c1)OCO3)C2=O,0,0,-,0
O=C(CNCc1ccccc1Cl)Nc1ccccc1N1CCCCC1,-,-,79.6,-
Cc1cccc(-n2cc(CN3CCN(Cc4nccn4C)CC3)c(-c3cccc(F)c3)n2)c1,-,-,86,-
COc1ccc2nc(Nc3nc(CSc4nnnn4-c4ccccc4)cc(=O)[nH]3)nc(C)c2c1,1.8,0,0,2.0
Cc1oc2c(c1C(=O)N1CCC(C)CC1)C(=O)c1ccccc1C2=O,1.6,0,0,1.5
